# Assay: Peg3 promoter luciferase inhibitors, potency, dose response, cell-based, HeLa, CREF/GAPDH counter-screen panel (AID 624167)
# Details: CREF/GAPDH counter-screens; run 1, dose range 1, at 100 µM (top of the series)
row,SMILES,inhibition [%]
1,COC(=O)C1C=CC(OC2OC(COC(C)=O)C(OC(C)=O)C(OC(C)=O)C2OC(C)=O)n2c(=O)n(-c3ccccc3)c(=O)n21 (stereo not drawn),94.9
2,CC1CC(C)C(=O)C(C(CC2CC(=O)NC(=O)C2)OC(=O)CC(=O)c2ccccc2)C1 (stereo not drawn),88.4
3,C=C1CC2(OC1=O)c1ccccc1CCc1ccccc12,100
4,CN(C(=O)COC(=O)/C=C/c1cccc([N+](=O)[O-])c1)C1CCS(=O)(=O)C1 (stereo not drawn),26
5,CC(C)(C)c1ccc(Cn2c(=O)cnc3ccccc32)cc1,88.2
6,COc1cccc(/C=N/NC(=O)c2c(C)nc3ccc(Cl)cn23)c1O,-55.4
7,O=[N+]([O-])c1ccc(S(=O)(=O)c2ccccc2)nc1,100
8,CCCC(=O)NC(c1ccc(N(C)C)cc1)c1ccc2cccnc2c1O (stereo not drawn),25.9
9,CCCCCCN1C=C/C(=C\C=C(C#N)C#N)c2ccccc21,50.3
10,CN1OC[C@@H]2CN(S(=O)(=O)c3cccc(C(F)(F)F)c3)[C@H](c3ccc(-c4cc5ccccc5o4)cc3)C[C@@H]21,70.1
11,CC(=O)c1sc2c(c1OC(=O)c1ccc(Cl)cc1Cl)c(=O)n(-c1ccccc1)c(=S)n2-c1ccccc1,85.9
12,CCOC(=O)c1c(SCCN2CCCCC2)n(-c2ccccc2)c(=S)n(-c2ccccc2)c1=O,97
13,O=[N+]([O-])c1nn(-c2ccc3c(c2)OCCO3)n(O)c1=Nc1ccc(Cl)cc1,78.7
14,Cc1nc(C)c(C(=O)N/N=C/c2cc(Br)ccc2O)s1,-7.82
15,C/C(=N\NC(=O)c1cc(C2CC2)nc2ccccc12)c1ccc(O)cc1O,22.7
16,COc1ccc2c(c1)c(=Cc1ccc(N(C)C)cc1)c1cc(-c3ccccc3)[n+](C)n12,99.5
17,CN=c1sc2c(n1C)C(=O)c1ccccc1C2=O,89.9

row,SMILES,inhibition [%]
1,O=C(/C=C/c1ccc(Cl)c([N+](=O)[O-])c1)c1ccc(O)cc1,100
2,O=C(N/N=C/c1sc(N2CCOCC2)nc1-c1ccccc1)c1cccc(S(=O)(=O)N2CCCC2)c1,52
3,C(=N\Nc1ccc2ccccc2n1)/c1ccc2c(c1)OCCO2,99.5
4,CCc1ccc(/C=C2\SC(=S)N(CCCC(=O)NC3=NCCS3)C2=O)cc1,79.8
5,CCSc1nc2ccccc2n1C(=O)/C=C\c1ccc(OC)c(OC)c1,77.4
6,COc1ccc(-n2c(O)c(/C=N/Nc3nc(C)cc(C)n3)c3ccccc3c2=O)cc1OC,-8.04
7,CCCCC(=O)NC(c1ccccc1OC)c1ccc2cccnc2c1O (stereo not drawn),37.8
8,Cc1ccccc1CNC(=O)C1CCCN(c2nnc(C)c3c(C)n(-c4ccccc4)nc23)C1 (stereo not drawn),97.3
9,CCC(=O)NC(c1ccc(C)cc1)c1ccc2cccnc2c1O (stereo not drawn),36.2
10,Cc1ccc(C(C[N+](=O)[O-])Sc2ccc(N)cc2)cc1 (stereo not drawn),98.3
11,COc1cc(Nc2c3ccccc3nc3ccccc23)cc(OC)c1OC,95.9
12,C/C(=N\NC(=O)c1c(C)nc2ccccn12)c1ccc(O)cc1O,3.34
13,CC(=O)c1ccc(-c2cnc3c(NC=O)cc(-c4ccccc4Oc4ccccc4)cn23)cc1,39.3
14,Cc1cc(C)c2sc(NNC(=O)c3ccc(S(=O)(=O)N4CCc5ccccc5C4)cc3)nc2c1,58.6
15,CN(C)c1ccc(C=c2c3ccccc3n3c2cc(-c2ccccc2)[n+]3C)cc1,99.9
16,Cc1ccc(OCC(=O)c2cc(C)n(Cc3ccco3)c2C)c([N+](=O)[O-])n1,70.8

# From PubChem BioAssay AID624167 (Sanford-Burnham Center for Chemical Genomics, 2012)
